Consider 25 molecules from the supplement of paper PMC4840960.

For experiment [1], the system named is E18 rat cortical neuron-glia co-culture. The experiment in a line: fiber score / MBP score (myelination specific beyond OL differentiation) (ratio); higher = more myelination-specific MBP alignment. The note with it: treatment time: 8 days (DIV5-DIV13). Put shortly:
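Reported values are fiber score (continuous MBP fiber length per Olig2+ nucleus) divided by MBP score (thresholded MBP area × intensity per Olig2+ nucleus). They come from primary E18 rat cortical co-cultures treated with library compounds at 1 or 5 µM in myelination medium from DIV5 to DIV13, then fixed in 4 % paraformaldehyde, immunostained for MBP and Olig2 with DAPI, and analysed over four 10X fields per well in duplicate wells.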

Experiment [2] shares this test system. Nature of the experiment: myelination (MBP fiber length per Olig2+ nucleus), % of 1 µM DAPT response (DMSO = 0) (% of DAPT); higher = more myelination, active = 50 or more. The following applies: treatment time: 8 days (DIV5-DIV13). In short, it runs like this: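 Rat cortical co-cultures from E18 tissue were dissociated with papain and plated at 20,000 cells/well on 96-well plates coated with poly-d-lysine/laminin. From DIV5 to DIV13, library compounds were added at 1 or 5 µM in myelination medium. After fixation in 4 % paraformaldehyde, cultures were immunostained for MBP and Olig2 and counterstained with DAPI, and four 10X fields were analysed in each of duplicate wells. The myelination value is the length of continuous straight MBP fibers per Olig2+ nucleus, normalised so that 0.1 % DMSO is 0 and a 1 µM positive control is 100.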

Structures can show the parent of a compound that is named as a salt. ± gives the standard deviation of the averaged measurements.

Turning to `CC(C)NCC(O)c1ccc(NS(C)(=O)=O)cc1` (stereo not given) [Sotalol], the “fiber score / MBP score” value in experiment [1] (1 µM) stood at 0.726; in experiment [1] (5 µM), 0.499. Also, the myelination in experiment [2] (1 µM) was -33.5 (inactive); in experiment [2] (5 µM) it was -60.5 (inactive).
The corresponding values for `COc1ccc(CC2c3cc(OC)c(OC)cc3CC[N+]2(C)CCC(=O)OCCCCCOC(=O)CC[N+]2(C)CCc3cc(OC)c(OC)cc3C2Cc2ccc(OC)c(OC)c2)cc1OC` (stereo not given) [Atracurium] are 0.771, 0.948, -11.6 (inactive) and 63.1.
The corresponding values for `CN(C)[C@@H]1C(O)=C(C(N)=O)C(=O)[C@@]2(O)C(O)=C3C(=O)c4c(O)cccc4[C@@](C)(O)[C@H]3[C@H](O)[C@@H]12` [Oxytetracycline] are 0.993, 0.668, -5.3 (inactive) and -10.5 (inactive).
Regarding `C/C=C1\[C@H]2C=C(C)C[C@]1(N)c1ccc(=O)[nH]c1C2` [Huperzine A], the entries for the “fiber score / MBP score” value in experiment [1] (1 µM) and in experiment [1] (5 µM) were 1.07 and 0.872, respectively. Further, the myelination in experiment [2] (1 µM) is 8.16 (inactive); in experiment [2] (5 µM), -5.77 (inactive).
In the case of `CC(C)NCC(O)COc1ccc(CCOCC2CC2)cc1` (stereo not given) [Betaxolol], the “fiber score / MBP score” value in experiment [1] (1 µM) worked out at 0.636; in experiment [1] (5 µM) it was 0.615. For the same molecule, the myelination in experiment [2] (1 µM) was -12.6 (inactive); in experiment [2] (5 µM), -10.5 (inactive).
As to `O=C1CC[C@@H](C(=O)N2CSC[C@H]2C(=O)O)N1` [Pidotimod], the “fiber score / MBP score” value was found to be 0.869 in experiment [1] (1 µM) and 0.881 in experiment [1] (5 µM). The results for the myelination in experiment [2] (1 µM) and in experiment [2] (5 µM) were -7.34 (inactive) and -4.26 (inactive), respectively.
With `CN1C2CCCC1CC(NC(=O)c1nn(C)c3ccccc13)C2` (stereo not given) [Granisetron], the “fiber score / MBP score” value in experiment [1] (1 µM) amounted to 0.781; in experiment [1] (5 µM), 1.1. The results for the myelination in experiment [2] (1 µM) and in experiment [2] (5 µM) were -10.7 (inactive) and 1.32 (inactive), respectively.
With `CC(C)C(=O)Nc1ccc([N+](=O)[O-])c(C(F)(F)F)c1` [Flutamide], the “fiber score / MBP score” value in experiment [1] (1 µM) turned out to be 0.826; in experiment [1] (5 µM) it was 0.938. Further, the myelination was -7.82 (inactive) in experiment [2] (1 µM) and 5.48 (inactive) in experiment [2] (5 µM).
For the molecule `Cc1c(OCC(F)(F)F)ccnc1C[S+]([O-])c1nc2ccccc2[nH]1` (stereo not given) [Lansoprazole], the “fiber score / MBP score” value amounted to 0.767 in experiment [1] (1 µM) and 1.37 in experiment [1] (5 µM). For the same molecule, the myelination in experiment [2] (1 µM) is -17.3 (inactive); in experiment [2] (5 µM) it was 65.6.
As for `CN(C)CCCN1c2ccccc2CCc2ccc(Cl)cc21` [Clomipramine], the “fiber score / MBP score” value stood at 1.05 in experiment [1] (1 µM) and 0.899 in experiment [1] (5 µM). For the same molecule, the myelination in experiment [2] (1 µM) is -10.8 (inactive); in experiment [2] (5 µM), -23 (inactive).
Turning to `CCOC(=O)OC(C)OC1=C(C(=O)Nc2ccccn2)N(C)S(=O)(=O)c2ccccc21` (stereo not given) [Ampiroxicam], the entries for the “fiber score / MBP score” value in experiment [1] (1 µM) and in experiment [1] (5 µM) were 0.796 and 1.01, respectively. The figures for the myelination in experiment [2] (1 µM) and in experiment [2] (5 µM) were -15.1 (inactive) and -4.42 (inactive), respectively.
In the case of `O=C(c1ccccc1)c1ccc2n1CCC2C(=O)O` (stereo not given) [Ketorolac], the entries for the “fiber score / MBP score” value in experiment [1] (1 µM) and in experiment [1] (5 µM) were 0.853 and 1.12, respectively. The myelination in experiment [2] (1 µM) was -4.81 (inactive); in experiment [2] (5 µM), 2.63 (inactive).
The like results for `CCOC(=O)N1CCC(=C2c3ccc(Cl)cc3CCc3cccnc32)CC1` [Loratadine] were, in that order, 0.832, 0.575, -5.25 (inactive) and -5.18 (inactive).
On to `COc1cc(C(=O)NC2CCCNC2)cc(OC)c1OC` (stereo not given) [Troxipide], for which the “fiber score / MBP score” value was 0.692 in experiment [1] (1 µM) and 0.803 in experiment [1] (5 µM). Moreover, the myelination is -15.3 (inactive) in experiment [2] (1 µM) and -5 (inactive) in experiment [2] (5 µM).
As to `Nc1ccc(O)c(C(=O)O)c1` [Mesalamine], the “fiber score / MBP score” value was 0.748 in experiment [1] (1 µM) and 0.63 in experiment [1] (5 µM). Besides, the myelination in experiment [2] (1 µM) is -20.4 (inactive); in experiment [2] (5 µM), -28.3 (inactive).
Turning to `CC1=C(CC(=O)O)c2cc(F)ccc2/C1=C\c1ccc([S+](C)[O-])cc1` (stereo not given) [Sulindac], the “fiber score / MBP score” value in experiment [1] (1 µM) came to 0.97; in experiment [1] (5 µM), 0.594. Also, the values for the myelination in experiment [2] (1 µM) and in experiment [2] (5 µM) were -5.43 (inactive) and -16.6 (inactive), respectively.
The corresponding values for `CC1CCN(CCCC(=O)c2ccc(F)cc2)CC1` [Melperone hydrochloride] are 0.816, 0.519, -4.39 (inactive) and -12.5 (inactive).
Take `O=C(O)COCCN1CCN(C(c2ccccc2)c2ccc(Cl)cc2)CC1` (stereo not given) [Cetirizine]: the “fiber score / MBP score” value in experiment [1] (1 µM) was 0.908; in experiment [1] (5 µM) it was 1.11. Also, the myelination was -5.85 (inactive) in experiment [2] (1 µM) and -4.35 (inactive) in experiment [2] (5 µM).
Consider `Cc1ccc(C)c(OCCCC(C)(C)C(=O)O)c1` [Gemfibrozil], for which the “fiber score / MBP score” value in experiment [1] (1 µM) came to 0.476; in experiment [1] (5 µM), 0.995. Further, the myelination was -13.7 (inactive) in experiment [2] (1 µM) and -7.17 (inactive) in experiment [2] (5 µM).
For the molecule `CC(C)NCC(O)COc1ccc(COCCOC(C)C)cc1` (stereo not given) [Bisoprolol], the results for the “fiber score / MBP score” value in experiment [1] (1 µM) and in experiment [1] (5 µM) were 0.546 and 0.728, respectively. In addition, the myelination is -58.3 (inactive) in experiment [2] (1 µM) and -38.2 (inactive) in experiment [2] (5 µM).
As to `Cc1sc(N)c(C(=O)c2cccc(C(F)(F)F)c2)c1C`, the “fiber score / MBP score” value was determined as 0.681 in experiment [1] (1 µM) and 0.698 in experiment [1] (5 µM). In addition, the myelination in experiment [2] (1 µM) was -18.7 (inactive); in experiment [2] (5 µM), -12 (inactive).
The corresponding values for `Oc1ccc(C2CNCCc3c2cc(O)c(O)c3Cl)cc1` (stereo not given) [Fenoldopam] are 0.941, 0.611, -10.8 (inactive) and -45 (inactive).
With `CS(N)(=O)=O` [Methanesulfonamide], the “fiber score / MBP score” value in experiment [1] (1 µM) amounted to 0.63; in experiment [1] (5 µM), 0.693. The values for the myelination in experiment [2] (1 µM) and in experiment [2] (5 µM) were -10.9 (inactive) and -10.7 (inactive), respectively.
Take `O=C1CCC(N2C(=O)c3ccccc3C2=O)C(=O)N1` (stereo not given) [Thalidomide]: the “fiber score / MBP score” value in experiment [1] (1 µM) came to 1.07; in experiment [1] (5 µM) it was 1.14. The myelination in experiment [2] (1 µM) is 1.07 (inactive); in experiment [2] (5 µM), 4.71 (inactive).
Turning to `C[C@]12CCC(=O)C=C1CC[C@@H]1[C@@H]2[C@@H](O)C[C@@]2(C)[C@H]1CC[C@]2(O)C(=O)CO` [Hydrocortisone], the “fiber score / MBP score” value in experiment [1] (1 µM) worked out at 0.712 ± 0.026; in experiment [1] (5 µM) it was 0.656 ± 0.11. Further, the myelination in experiment [2] (1 µM) was -10.9 (inactive); in experiment [2] (5 µM), -10.2 (inactive).
